Test results published in article PMC7819943, “Rice protein-binding microarrays: a tool to detect cis-acting elements near promoter regions in rice”.
Whole data set: some 35,000 sequences, median “fluorescence intensity (a.u.)” near 10,000, cut for the highest 2% near 52,000. The entries come from a sample that favours the highest values as a whole.

molecular target: T1, OsWOX13 (Oryza sativa, UniProt Q5QMM3 1-267); experiment: protein-binding microarray (RPBM); PBS, 2% BSA, 51.3 ng/ul salmon testes DNA, 50 uM zinc acetate, 200 nM TF, 25 C, 1 h; high values mean tight binding; details: protein: recombinant; tags: N-terminal polyhistidine and DsRed monomer fusion (pET32a); label: CyDye5-dUTP incorporated in the synthesized complementary strand; 3' TTTTT single-stranded linker to array surface; dsDNA, one strand shown
T1 sequence: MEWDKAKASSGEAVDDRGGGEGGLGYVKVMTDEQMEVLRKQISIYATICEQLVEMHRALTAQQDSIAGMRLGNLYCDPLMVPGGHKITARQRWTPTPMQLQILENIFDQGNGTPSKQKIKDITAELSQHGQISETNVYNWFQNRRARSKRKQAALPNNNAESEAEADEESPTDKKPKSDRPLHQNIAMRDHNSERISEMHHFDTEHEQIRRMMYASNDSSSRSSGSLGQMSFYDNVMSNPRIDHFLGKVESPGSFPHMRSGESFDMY
Procedure, shortened: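 Binding signal is reported as fluorescence intensity per feature (arbitrary units) from an Axon 4000B scanner. Incubation used 200 nM of each Ni–NTA-purified, N-terminally polyhistidine- and DsRed-fused transcription factor from E. coli BL21-CodonPlus on a double-stranded custom Agilent array for 1 h at 25 °C, with 50 µM zinc acetate in the buffer, followed by washing.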

Sequence	binding signal
TTCATTAATCTCCCGGTGATGGATGAACGGGGAAAAGGGCCGGAGTCACCTAGTGCAG	4280 fluorescence intensity (a.u.)
TCTAGAGAATTAGCCCTGATTATAATGTGAGACTTTGCATCGGAGTCACCTAGTGCAG	4870 fluorescence intensity (a.u.)
AAAGTTAATCAAATTGACTAATTAGTGCTAGATATGTCCTCGGAGTCACCTAGTGCAG	60600 fluorescence intensity (a.u.)
TGCTAATGATGGATTAATTAAGCTTAATAAATTCATCTCGCGGAGTCACCTAGTGCAG	53700 fluorescence intensity (a.u.)
AAAATTAAATTGATGGTATTACTAGCATTAATTAGCCACTCGGAGTCACCTAGTGCAG	62800 fluorescence intensity (a.u.)
CAAGAACCAATAATTTGCAAACTGTAGGGCACAGTTCGATCGGAGTCACCTAGTGCAG	6920 fluorescence intensity (a.u.)
CCTGGCTGATCGATAATTAATCCGTCCTCGCCGTCGCCATCGGAGTCACCTAGTGCAG	15400 fluorescence intensity (a.u.)
TTTAGTAATTGGTAGAGCTCAAATTTCTAAATTTAACTTCCGGAGTCACCTAGTGCAG	6730 fluorescence intensity (a.u.)
ATCAAATCATATGTTAGATTGATCCTTCAATTAGTTAATTCGGAGTCACCTAGTGCAG	24400 fluorescence intensity (a.u.)
TCTGTCTGATTTGTAATCTTTTCCCTTGGCTTTGAGCGTGCGGAGTCACCTAGTGCAG	29400 fluorescence intensity (a.u.)
CAAACAGTCAATTAGGCCTAAACAAGTTGCTACGAGCTAGCGGAGTCACCTAGTGCAG	33200 fluorescence intensity (a.u.)
ACTCCTGACTTGATTGGCAGTGAGTTGCTCATCTGCCTAGCGGAGTCACCTAGTGCAG	40300 fluorescence intensity (a.u.)
AAAATATCAATTGGCCATAATCATTGTAAGCACTATACAGCGGAGTCACCTAGTGCAG	7780 fluorescence intensity (a.u.)
TGTCACATCACATCGATCATTGATTTCACTTTGATTCCTCCGGAGTCACCTAGTGCAG	5220 fluorescence intensity (a.u.)
AGTCAGATGCTCATAATTGAAAGAAATGCTAGGGCCTGAACGGAGTCACCTAGTGCAG	15200 fluorescence intensity (a.u.)
TTGATTTGATTGGGTTGGTTCCAAATTATATTCTGTGATTCGGAGTCACCTAGTGCAG	57600 fluorescence intensity (a.u.)
CAACGGTTAGATTAGATTGGTACTTCATGGTACATCGTGGCGGAGTCACCTAGTGCAG	43200 fluorescence intensity (a.u.)
CCAATCACATTCACTTTTACAGTTTAGCCCCACCCTCTCCCGGAGTCACCTAGTGCAG	4980 fluorescence intensity (a.u.)
CTTATATTTGCAAATATTGATGGTTGTTGACATATGAACTCGGAGTCACCTAGTGCAG	3210 fluorescence intensity (a.u.)
CATCATGATTTGATGATGGATTAATTATGCTTAATAAATTCGGAGTCACCTAGTGCAG	55300 fluorescence intensity (a.u.)
GTTTAATTAAAATCCACCAACAATGACAATTTAATAGGTGCGGAGTCACCTAGTGCAG	32300 fluorescence intensity (a.u.)
TGGTTATTATATTGATTATAGATAATTTGAAGTTAGTAGTCGGAGTCACCTAGTGCAG	31500 fluorescence intensity (a.u.)
CTATGTCTGTGTTTGATGATTGCAAGCTGATGTGGGATGGCGGAGTCACCTAGTGCAG	9180 fluorescence intensity (a.u.)

Sequence	binding signal
ATTAAGTCTAATTAATCTGTTATTAGCAAATGTTTACTGTCGGAGTCACCTAGTGCAG	11100 fluorescence intensity (a.u.)
CGTAATTGCATCTCTATTTTCATCTCTACTTCATTTCTCTCGGAGTCACCTAGTGCAG	37900 fluorescence intensity (a.u.)
ATTGATTGATAAACCCTACTGCTTCTCGCCGCCGCCGCCGCGGAGTCACCTAGTGCAG	55100 fluorescence intensity (a.u.)
GATGCCATCTAATTTTAAATGATGATGTGGAGAAGAGAGTCGGAGTCACCTAGTGCAG	7100 fluorescence intensity (a.u.)
GTTTTGATAAATTGATTTAAAACGCTTTATAAGAAGTGTCCGGAGTCACCTAGTGCAG	43800 fluorescence intensity (a.u.)
AGTTGACAGTTCCAATTAATCGTTCATGCGACCCAATTGACGGAGTCACCTAGTGCAG	21500 fluorescence intensity (a.u.)
ATATAGTTACCAAAATTTGACAGCAAACTAAATGTAGCCACGGAGTCACCTAGTGCAG	7890 fluorescence intensity (a.u.)
AAAGTTTGGATTTTGATTGAAATTGAAGATGATGTGACTGCGGAGTCACCTAGTGCAG	26700 fluorescence intensity (a.u.)
CTCGCCATCTTCGCCGTCCTTGCTTTCTTATATAAATTTTCGGAGTCACCTAGTGCAG	4080 fluorescence intensity (a.u.)
TACCTCGCGACTAATTGGGCCTCCACTAACACCTAGATTCCGGAGTCACCTAGTGCAG	4340 fluorescence intensity (a.u.)
CTCAATAATTAAGTTCTTGATTAACATTGATATTACTTTCCGGAGTCACCTAGTGCAG	24600 fluorescence intensity (a.u.)
GGTATAACCTAAAGTTTATCCGTTTGTAGAGCGAATGTTTCGGAGTCACCTAGTGCAG	14400 fluorescence intensity (a.u.)
GGATGTCATGATAATTGACTTATGACAATGTGATTATTTCCGGAGTCACCTAGTGCAG	19700 fluorescence intensity (a.u.)
ATGGACTAATTATGCTCAAAAGATTCGTCTCACGATTTACCGGAGTCACCTAGTGCAG	16800 fluorescence intensity (a.u.)
ATTTGATCCAAATTATATGGTTATTAATCAAATCCCATAGCGGAGTCACCTAGTGCAG	10200 fluorescence intensity (a.u.)
GTTTTAAATTAATATATCTCGCGGAATATTAGAGCAAACGCGGAGTCACCTAGTGCAG	12600 fluorescence intensity (a.u.)
CAGGACTAATTGGGGTTGCAAACTGGGACTACAAACTACTCGGAGTCACCTAGTGCAG	28300 fluorescence intensity (a.u.)
TAAATTGTACATGATATATGTCAAGTGTCAACGTCTGATTCGGAGTCACCTAGTGCAG	5030 fluorescence intensity (a.u.)
GATTAATTAGATTTAATAAATTCATCTCGCAGTTTACAGGCGGAGTCACCTAGTGCAG	62200 fluorescence intensity (a.u.)
ATTAATTAATTAATTAATTAATTAATACTCCTCTCTTCCACGGAGTCACCTAGTGCAG	65500 fluorescence intensity (a.u.)
TTTAGTATATAATAGATAGATAGATAGAAGATTTGTACTACGGAGTCACCTAGTGCAG	4500 fluorescence intensity (a.u.)
ACCAAGTAATTGATATCTAGAAATCCGATACCTAGTACCACGGAGTCACCTAGTGCAG	55000 fluorescence intensity (a.u.)
CCTGTTGATTGGATATCTGGAACCTGAAATCCTGAATACGCGGAGTCACCTAGTGCAG	55800 fluorescence intensity (a.u.)
